Results from ChEMBL document CHEMBL3988442, “University of Dundee, Small-Polar-MMV Screening Library” (2021).
About 13,000 (27%) of roughly 48,000 compounds showed an effect of 50% or more. This is one part of the list.

Test system: Wolbachia pipientis
Test: Anti-Wolbachia Cell-Based Screen
Assay type: functional
Parameters: scale not given: in the data most compounds retested in dose-response had high values
Conditions: 5 µM

| SMILES | Percent Effect |
| --- | --- |
| CC(C)C1CN(C(=O)c2nccnc2N)CCS1 (configuration not stated) | -3.274% |
| O=C(NCCn1ccnc1)c1cc(F)cc(Br)c1 | 6.627% |
| CC1(C(=O)NCc2ccsc2)CCOCC1 | 107.3% |
| COc1nn(C)c2c1CCCN(C(=O)c1cccc(C)n1)C2.O=C(O)C(F)(F)F | 98.8% |
| CO[C@@H]1CC[C@H]2[C@H]1OCCN2C(=O)c1ccc(C)nc1.O=C(O)C(F)(F)F | 2.504% |
| NC(=O)c1cc2c(nc1CCOCc1ccccc1)CCC2 | 91.73% |
| CCS(=O)(=O)N1C[C@@H]2CN(Cc3cccs3)CCO[C@@H]2C1.O=C(O)C(F)(F)F | 3.582% |
| COCC1CC2(CCN(CC3CC3)CC2)CN1c1ncccn1.O=C(O)C(F)(F)F.O=C(O)C(F)(F)F (configuration not stated) | 9.926% |
| COCCN1CCCC12CCCN(c1nncs1)C2 (configuration not stated) | 14.36% |
| O=C(NCCc1ccn(-c2ccccc2)n1)N1CCCC(O)C1 (configuration not stated) | 108.2% |
| NC(=O)c1cnc(NC2CCN(C(=O)C3CC3)CC2)c(Cl)c1 | 4.189% |
| COc1ccnc(N2CCN(Cc3ncc(C(C)(C)C)o3)CC2)n1 | 7.68% |
| CCC(CC)c1nnc(NC(=O)N2CCC(C(N)=O)CC2)s1 | -0.6648% |
| CC(NC(=O)Nc1cccnc1N1CCOCC1)c1ccccn1 (configuration not stated) | -6.169% |
| COCCN(CC1CC1)c1nc(CCN)nc2ccccc12 | 101.5% |
| CN1CSC[C@H]1C(=O)N1CCN(Cc2cccc(F)c2)CC1 | -1.728% |
| Cc1nn(C)cc1CCC(=O)N1CCCC(n2cncn2)C1 (configuration not stated) | -0.08809% |
| CCNC(c1ccc(Cl)cc1)c1cccnc1 (configuration not stated) | 74.82% |
| CCc1cc(NCCNC(C)=O)nc(N2CCCC2)n1 | 3.61% |
| CCc1nonc1NC(=O)C(C)Oc1ccccc1F (configuration not stated) | -3.063% |
| CN(C)[C@@H]1CCN(c2ncccn2)[C@H]1Cc1ccccc1 | -9.311% |
| CC(C)NC(=O)c1cc2c([nH]c1=O)CC(c1cccs1)CC2=O (configuration not stated) | -15.67% |
| CC1(C(=O)NCc2cccc(C(F)(F)F)c2)CCOCC1 | 102.7% |
| CCc1cnc(NCC(C)Oc2cccnc2)nc1 (configuration not stated) | 7.623% |
| CNC(=O)C1Cn2ccnc2C2(CCN(c3ccc(C)nn3)CC2)O1 (configuration not stated) | 1.376% |
| COc1ccc(C(=O)C2CCCN(c3cc(OC)ncn3)C2)c(C)c1 (configuration not stated) | -87.76% |

| SMILES | Percent Effect |
| --- | --- |
| O=C(c1cnc(-c2ccccc2)nc1)N1CCOC2(CCCC2)C1 | -7.447% |
| NC(=O)C1(CCCc2ccccn2)CCCN(c2ncccn2)C1 (configuration not stated) | 87.14% |
| CC(C)n1ccnc1C1CCN(C(=O)N2CCCC2)CC1 | -25.38% |
| O=C1CCN(Cc2cnc3c(-c4ccccc4)cnn3c2)CCN1 | 2.207% |
| CCN(CC)C(=O)C1CCN(C(=O)Nc2cccnc2OC)CC1 | 6.94% |
| Cc1noc([C@@H]2C[C@H](NS(=O)(=O)Cc3ccccc3)CN2C)n1 | -2.99% |
| O=C(NN1CCCc2ccccc21)c1c[nH]c(=O)[nH]1 | -8.796% |
| COc1ccc2[nH]c(CNc3cc(C4CCNCC4)nc(C)n3)cc2c1 | -0.5265% |
| OCC(O)CN(CCN1CCOCC1)Cc1ccco1 (configuration not stated) | 99.07% |
| Cc1ccc(S(=O)(=O)Nc2ccc(N3CCOCC3)cn2)cc1 | 3.4% |
| CCC(NC(=O)CN(C)Cc1ccc(C)o1)c1ccc(C)cc1 (configuration not stated) | 3.05% |
| CN1C(=O)C(c2ccccc2)CC12CCN(CCOCCO)CC2 (configuration not stated) | 13.34% |
| CC(=O)c1ccccc1NC(=O)CCN1CCSCC1 | -1.71% |
| Clc1cccc(CNC2CCN(CCc3ccncc3)CC2)c1 | -6.723% |
| O=C(C1CC1)N1CC[C@H]2[C@@H]1CCC(=O)N2c1ccccc1 | 23.82% |
| O=C(O)c1ccnc(-c2ccnc(NCCc3ccc(F)cc3)n2)c1 | -8.109% |
| COC(=O)Cn1c(=O)nc2n1C(=O)N(c1ccc(Cl)cc1)C2 | 5.835% |
| CCN(CC)C(=O)c1nnc2ccc(N3CCOCC3)cc2n1 | -10.33% |
| CC(C)NC(=O)N1CCN(S(=O)(=O)C2CC2)CC2(CNC(=O)C2)C1 (configuration not stated) | 10.45% |
| O=C(NCCCn1cccn1)NCC(c1ccco1)N1CCCC1 (configuration not stated) | 116.5% |
| CCc1cc(NCC(N)=O)nc(N2CCCCC2)n1 | 3.256% |
| Cc1nc(CN2CCN(c3ccc(SC(C)C)nn3)CC2)cs1 | 68.89% |
| COc1ccc(C(C(=O)O)N2CCC(O)(c3cccnc3)CC2)cc1F (configuration not stated) | -17.65% |
| CC(C)c1cc(C(=O)N2C[C@H]3CC[C@@H]2CN(Cc2cccnc2)C3)no1 | 0.5633% |
| CNC(=O)c1cccnc1N1CCN(C/C=C/c2ccccc2)CC1 | 6.453% |
| COCCNC(=O)N1CCOCC1c1c(C)nn(C)c1C (configuration not stated) | -9.833% |

| SMILES | Percent Effect |
| --- | --- |
| O=C(c1cnc(NCC2CCCO2)c(Cl)c1)N1CCCCC1 (configuration not stated) | 21.16% |
| CC(C)Cc1ncc2c(n1)CN(c1cc(N)nc(N)n1)C2 | 16.38% |
| CCN1CC[C@@H]2OC[C@H](C(=O)NCc3cccs3)C[C@@H]2C1 | 91.2% |
| O=C1CC(c2ccc(C(=O)O)cc2)c2ncn(-c3ccccc3)c2N1 (configuration not stated) | 13.74% |
| COc1nc(N2CCC(CC(N)=O)CC2)ncc1Br | 4.929% |
| COc1ccc(C2OC(COc3ccc(C)cc3)=NN2C(C)=O)cc1 (configuration not stated) | 120.9% |
| CCN1CCCC1CNCc1cc2cc(OC)ccc2[nH]c1=O (configuration not stated) | 59.94% |
| O=C(NCc1ccccn1)[C@@]12CCO[C@@H]1CCN(c1ncccn1)C2 | 99.07% |
| O=C1CCCN1CCCN1CCCC(Cn2cncn2)C1 (configuration not stated) | 2.08% |
| CC1CCN(C(=O)c2cc(NC(=O)c3ccccc3)n(C)n2)CC1 | 70.66% |
| COCCN(Cc1nccs1)C(=O)c1c(C)cc(C)[nH]c1=O | -6.144% |
| Cc1ncsc1C(=O)N1CCn2nc(CN3CCSCC3)cc2C1 | -3.157% |
| O=C(c1ccc(O)c(Cl)c1)N1C[C@@H](CN2CCCCCC2)[C@@H](CO)C1 | -0.5835% |
| COCCN1C[C@@H](C)[C@@]2(COCCN(C(=O)Cc3ccccc3)C2)C1.O=C(O)C(F)(F)F | -3.108% |
| COCCN1CCC2(CCC1=O)CN(c1ccnc(SC)n1)CCN2C (configuration not stated) | 3.783% |
| COCCOc1ccnc(-c2noc([C@@H]3CCCN3C)n2)c1 | -6.49% |
| CN(C)CCCC(=O)NC1CC(C)(C)Cc2nc(C(C)(C)C)ncc21 (configuration not stated) | 112.6% |
| COCCN1CCC(CN(C)c2nc3c(s2)c(C)nn3C)C1 (configuration not stated) | -0.8373% |
| Cc1cc(C)n2nc(C(=O)N3CCCC4(CCOC4)C3)cc2n1 (configuration not stated) | -5.928% |
| CN1CCC/C1=N\S(=O)(=O)c1ccc(NC(=O)c2ccc(Cl)s2)cc1 | 40.68% |
| O=S(=O)(Nc1ccc(N2CCOCC2)cn1)c1ccc(F)cc1 | -10.45% |
| CC1CCN(S(=O)(=O)c2cccnc2)c2ccccc2S1 (configuration not stated) | -3.494% |
| CCN(CC(=O)N(C)C)S(=O)(=O)c1cnc2c(c1)c(C)nn2C | 5.433% |
| CNC(=O)CCc1cc(C)nc(C2CCN(c3ccccc3)CC2)c1 | 115.5% |
| CC(C)N1CCC(N2CCOC3(CCCC3)C2)C1=O (configuration not stated) | 10.32% |
| NC(=O)CCCNC(=O)c1cc(Br)c2c(c1)OCCO2 | -9.821% |

| SMILES | Percent Effect |
| --- | --- |
| CS(=O)(=O)N1CCC2(CC1)CC(NCc1ccccn1)c1ccccc12 (configuration not stated) | 90.85% |
| CC(CCc1ccccc1F)C(=O)NS(=O)(=O)CC1CC1 (configuration not stated) | -8.345% |
| O=C1OCCN1CCSc1nnnn1CC(F)(F)F | -1.95% |
| Cc1ccc(CNC(=O)Nc2nccs2)cn1 | 93.38% |
| CN1CCN(c2ncnc3c2CCN(C(=O)c2cccn2C)CC3)CC1 | 1.463% |
| c1coc(-c2nc3c(c(N4CCCN5CCC[C@H]5C4)n2)CCNCC3)c1 | -2.635% |
| Cn1cc(C(=O)CC2CCCN2C(=O)c2ccc(Cl)cn2)cn1 (configuration not stated) | -8.745% |
| O=C1CC2(CCN(Cc3ccoc3)CC2)CN1Cc1cc(F)cc(F)c1 | 87.88% |
| CC(C#N)CSc1ccccc1NCC(=O)NCc1cccs1 (configuration not stated) | -12.24% |
| CCN(CC)c1ccc(CNC(=O)c2cnccn2)cn1 | 2.528% |
| CC(C)(C)C(=O)NCCc1ccn(-c2ccccc2)n1 | 8.286% |
| CCn1cc(C(=O)N2CCCC(c3nccs3)C2)cn1 (configuration not stated) | 107.1% |
| COCCN1C[C@H]2[C@@H](C1)N(Cc1ccc(C)o1)CC[C@H]2OC | 6.788% |
| CCN1CCN(CC(O)c2cc(Cl)ccc2Cl)CC1 (configuration not stated) | -3.784% |
| CCN(CC)C(=O)Cn1c(C)cc2nc(SC)n(CC(C)C)c(=O)c21 | 2.572% |
| CC(=O)N1[C@H](Cn2cncn2)C[C@@H]2CN(Cc3ccccn3)CC[C@@H]21.O=C(O)C(F)(F)F.O=C(O)C(F)(F)F | 10.04% |
| Cc1cc(Cl)c(C)c(S(=O)(=O)N2CCN(Cc3ccncc3)CC2)c1Cl | 94.36% |
| CCc1nnc(CN(CC)C(=O)CCc2scnc2C)o1 | -3.701% |
| O=C(O)CCN(Cc1ccc(F)c(F)c1)C(=O)C1CC1 | 170.7% |
| CNCC(=O)N1CCCC(c2ccnc(Nc3cnccn3)n2)C1 (configuration not stated) | 90.62% |
| CCC(CC)CN(C)Cc1nc(-c2ccccc2NS(C)(=O)=O)oc1C | -3.021% |
| CSCC(=O)N1C[C@@H](C)[C@](O)(C(C)C)C1 | 100.1% |
| Cn1cc(CC2CCN(C(=O)NCCCc3ccc(O)cc3)C2)cn1 (configuration not stated) | 109.7% |
| Cc1cc(C[C@@H]2CCC[C@H]2NCc2ccccc2C(F)(F)F)on1.O=C(O)CC(O)(CC(=O)O)C(=O)O | -4.697% |
